Experimental data published in PubChem BioAssay.
Several values for one entry are separate records, joined by “and”; a condition that tells them apart may be missing. Identical values can stand only once. Activity calls are given as the source filed them. Cut-off read from the data, not from the text of the source, unless noted: active = inhibition above about 80%; inactive = the rest.

Legend:
[1] = target: NAD(+) hydrolase SARM1 (Homo sapiens) (UniProt Q6SZW1); experiment: blocking NAD cleavage by SARM1 SAM-TIR – cell lysate, NAD-Glo luminescence (AID 1508614;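 active = compound whose remaining NAD level is above about 45 nM, limit read from the data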;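 note: higher remaining NAD means stronger inhibition of SARM1 NADase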); conditions: SAM-TIR HEK293T lysate NADase, at 1 µM, stronger effect = higher value
[2] = galactose survival enhancers in mitochondrial complex I cybrids – cell-based, galactose medium, ATP luminescence, primary screen (AID 1645843;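 active = z-score of at least 1.8 in each of two replicates, scored against plate mean and spread of sample wells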;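 note: positive z means more ATP and so rescue of galactose-driven cybrid death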); conditions: complex I mutant cybrid cells, 72 h, stronger effect = higher value
[3] = growth inhibition, single agent or in combination, cell-based, chromothripsis tumors, cisplatin or BGB combos (AID 1671449); conditions: LFS_MB_P medulloblastoma cells;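 note: cells exposed for 96 hours; 0% = vehicle DMSO and 100% = killing by high DMSO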
[4] = growth inhibition, single agent and combos, cell-based, chromothripsis tumors, cisplatin or BGB combos (AID 1671450); conditions: HDN33 neuroblastoma cells, stronger effect = higher value;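 note: cells exposed to compound for four days; 0% = vehicle DMSO and 100% = cell killing by high DMSO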
[5] = growth inhibition, single agents and combos, ICB984, cell-based, cisplatin or BGB combos, synergistic combos for chromothripsis tumors (AID 1671451; call rule not given here;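 note: cells exposed for 96 hours before readout; 0% = vehicle DMSO and 100% = killing by high DMSO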); conditions: ICB984 medulloblastoma cells, drug combinations, stronger effect = higher value
[6] = growth inhibition, single agents and combos, LFS_MB_1R, cell-based, cisplatin or BGB combos, synergistic combos for chromothripsis tumors (AID 1671452); conditions: LFS_MB_1R medulloblastoma cells, stronger effect = higher value;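 note: cells exposed for 96 hours before readout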
[7] = growth inhibition, single agents and combos, HTB85, cell-based, BGB or cisplatin IC20 combos, synergistic combos for chromothripsis tumors (AID 1671453); conditions: HTB85 osteosarcoma cells, drug combinations, stronger effect = higher value;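 note: cells exposed for 96 hours before readout; 0% = vehicle DMSO and 100% = high DMSO killing control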
[8] = growth inhibition, single agents and combos, CRL2098, cell-based, BGB or cisplatin IC20 combos, synergistic combos for chromothripsis tumors (AID 1671454); conditions: CRL2098 osteosarcoma cells, drug combinations, stronger effect = higher value;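 note: cells exposed for 96 h before readout; 0% = vehicle DMSO and 100% = killing by high DMSO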
[9] = growth inhibition, single agents and combos, HD-MB03, cell-based, BGB or cisplatin IC20 combos, synergistic combos for chromothripsis tumors (AID 1671455; in the data active = inhibition above about 83%;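 note: 0% = vehicle DMSO and 100% = high DMSO as cytotoxic control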); conditions: HD-MB03 medulloblastoma cells, stronger effect = higher value
[10] = growth inhibition, single agents and combos, UWB1.289, cell-based, BGB or cisplatin combos, synergistic combos for chromothripsis tumors (AID 1671456); conditions: UWB1.289 ovarian carcinoma cells, stronger effect = higher value;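 note: cells exposed to compound for four days; 0% = vehicle DMSO and 100% = killing by high DMSO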
[11] = growth inhibition, single agents and combos, LFS_MB_2R, cell-based, cisplatin combos, synergistic combos for chromothripsis tumors (AID 1671457); conditions: LFS_MB_2R medulloblastoma cells, stronger effect = higher value;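 note: cells exposed to compound for four days before readout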
[12] = growth inhibition, MDA-MB-436, cell-based, BGB or cisplatin combos, synergistic combos for chromothripsis tumors (AID 1671458; call rule not given here;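 note: cells exposed for 96 hours; 0% = vehicle DMSO and 100% = killing by high DMSO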); conditions: MDA-MB-436 breast carcinoma growth inhibition, drug combinations, stronger effect = higher value
[13] = UWB1.289_BRCA1 ovarian cancer growth, cell-based, BGB or cisplatin combinations (AID 1671459); conditions: UWB1.289 BRCA1 ovarian carcinoma, drug combinations, stronger effect = higher value
[14] = drug combination toxicity in non-malignant astrocytes – cell-based, BGB or cisplatin IC20 combos, cytotoxicity control for chromothriptic childhood tumor combination screen (AID 1671460); conditions: Human astrocytes, viability inhibition, drug combinations, at 0.5 µM, stronger effect = higher value;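 note: cells exposed to compounds for 96 hours before viability readout; 0% = vehicle and 100% = killing control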
[15] = BT084 cell growth, single and combined drugs, ICGC_MB145, cisplatin and BGB IC40 combos (AID 1671461); conditions: BT084 medulloblastoma cells, drug combinations, stronger effect = higher value;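 note: cells exposed to drugs for 96 hours; 0% = vehicle DMSO and 100% = high DMSO full killing control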
[16] = RCMB18 cell growth, single agent and combined, cisplatin and BGB IC40 combos (AID 1671462); conditions: RCMB18 medulloblastoma cells, stronger effect = higher value;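 note: cells exposed to compound for four days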
[17] = CRL1545 cell growth, single agent and combined, cisplatin and BGB IC20 combos (AID 1671464); conditions: CRL1545 osteosarcoma cells, stronger effect = higher value;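 note: cells exposed to compound for 96 hours before readout; 0% = vehicle DMSO and 100% = high DMSO killing control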
F380Y = experiment: BK channel mutant inhibitors and activators – cell-based, U2OS BacMam, thallium flux, beta subunits, selectivity assay, profiling panel (AID 1259406;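 active = thallium flux through the channel raised or lowered by more than 3 SD from vehicle-only wells, actives on both sides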;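 note: initial slope of Thallos dye fluorescence rise after thallium is added; log ratio against the mean of 0.3% DMSO vehicle wells on the same plate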); conditions: U2OS BacMam BK variants, at 30 µM
F380Y/beta1 = experiment: as above; conditions: U2OS BacMam BK variants, at 30 µM
[18] = measured here: combination with BGB IC40, at 0.05 µM
[19] = measured here: with BGB IC20 combination, at 0.5 µM
[20] = measured here: with cisplatin IC20 combination, at 0.5 µM
[21] = measured here: combination with cisplatin, at 0.5 µM
[22] = measured here: combination with cisplatin, at 5 µM

Sequence of NAD(+) hydrolase SARM1 (Homo sapiens) (Q6SZW1 whole entry, looked up): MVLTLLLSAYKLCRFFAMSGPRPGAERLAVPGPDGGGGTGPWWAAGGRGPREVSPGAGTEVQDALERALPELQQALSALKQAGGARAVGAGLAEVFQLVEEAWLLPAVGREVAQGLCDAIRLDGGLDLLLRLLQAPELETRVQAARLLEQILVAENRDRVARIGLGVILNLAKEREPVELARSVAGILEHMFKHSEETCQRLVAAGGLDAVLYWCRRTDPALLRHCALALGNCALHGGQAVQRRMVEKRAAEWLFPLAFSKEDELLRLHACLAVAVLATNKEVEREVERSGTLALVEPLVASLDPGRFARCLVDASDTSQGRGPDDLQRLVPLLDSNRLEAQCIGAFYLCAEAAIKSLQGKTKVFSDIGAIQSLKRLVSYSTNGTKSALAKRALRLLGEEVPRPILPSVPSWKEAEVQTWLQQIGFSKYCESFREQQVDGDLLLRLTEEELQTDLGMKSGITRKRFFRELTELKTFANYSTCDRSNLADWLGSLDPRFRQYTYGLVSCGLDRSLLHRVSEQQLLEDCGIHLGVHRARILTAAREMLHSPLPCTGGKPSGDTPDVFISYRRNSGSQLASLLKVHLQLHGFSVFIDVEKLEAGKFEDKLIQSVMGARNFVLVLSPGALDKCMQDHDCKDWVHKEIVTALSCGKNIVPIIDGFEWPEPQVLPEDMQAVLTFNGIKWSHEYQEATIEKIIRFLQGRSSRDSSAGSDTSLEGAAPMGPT

SMILES: Nc1nc2c(ncn2CCC(CO)CO)c(=O)[nH]1
- remaining NAD [1]: 10 nM (inactive)
- z-score [2]: 0.83 (inactive) and 0.595 (inactive)
- inhibition ([3]; at 0.5 µM, stronger effect = higher value): -31.4% (inactive) and 10.2% (inactive)
- inhibition ([3]; measured here: combination with BGB IC20, at 0.005 µM): 18% and -5.86%
- inhibition ([3]; measured here: combination with BGB IC40, at 0.005 µM): -15.5% and -23.1%
- inhibition [3, 18]: -8% and -22.9%
- inhibition ([3]; measured here: combination with cisplatin, at 0.5 µM, stronger effect = higher value): -43% and 6.39%
- inhibition ([3]; measured here: combination with cisplatin, at 5 µM, stronger effect = higher value): -0.859% and -46.3%
- inhibition ([4]; BGB combo, at 5 µM): -37% and 3.74%
- inhibition ([4]; at 0.5 µM): -21.5% (inactive) and -13.7% (inactive)
- inhibition ([4]; cisplatin combo, at 5 µM): -35.4% and 5.76%
- inhibition [4, 19]: -20.3% and -5.75%
- inhibition [4, 20]: -28.1% and -7.91%
- inhibition ([4]; single agent, at 5 µM): -23.7% and -10.4%
- inhibition ([5]; BGB IC20 combo, at 0.005 µM): 6.03% and -7.22%
- inhibition ([5]; BGB IC40 combo, at 0.005 µM): -30.8% and -8.59%
- inhibition ([5]; BGB IC40 combo, at 0.05 µM): -28.9% and 4.12%
- inhibition ([5]; at 0.5 µM): -31.2% (inactive) and -13.2% (inactive)
- inhibition ([5]; cisplatin combo, at 0.05 µM): -34.1% and 1.44%
- inhibition ([5]; cisplatin combo, at 0.5 µM): -50.7% and 4.42%
- inhibition ([5]; cisplatin combo, at 5 µM): -20.3% and -61.9%
- inhibition ([5]; measured here: 5 uM single agent, at 5 µM): 6.97% and -17.4%
- inhibition ([6]; at 0.5 µM): -19.7% (inactive) and -18.4% (inactive)
- inhibition [6, 18]: -23.5% and -18.9%
- inhibition [6, 21]: -56.8% and -22.6%
- inhibition [6, 22]: -7.78% and -27.3%
- inhibition ([7]; at 0.5 µM): -21.5% (inactive) and -5.99% (inactive)
- inhibition ([7]; measured here: with BGB IC20, at 0.5 µM): -16.4% and -34.5%
- inhibition ([7]; measured here: with BGB IC20, at 5 µM): -7.68% and -31%
- inhibition ([7]; measured here: with cisplatin IC20, at 0.5 µM): -24.9% and -1.09%
- inhibition ([7]; measured here: with cisplatin IC20, at 5 µM): -9.05% and -28%
- inhibition ([7]; single agent, at 5 µM): -16.3% and 0.079%
- inhibition ([8]; at 0.5 µM): -37% (inactive) and -44.9% (inactive)
- inhibition ([8]; measured here: combination with BGB at IC20, at 0.5 µM): -37.8% and -1.8%
- inhibition ([8]; measured here: combination with cisplatin at IC20, at 0.5 µM): -13.5% and -79.6%
- inhibition ([9]; at 0.5 µM): -6.81% (inactive) and 1.52% (inactive)
- inhibition ([9]; measured here: combo with BGB at IC20, at 0.5 µM): -13.9% and 7.53%
- inhibition ([9]; measured here: combo with cisplatin at IC20, at 0.5 µM): -2.89% and -3%
- inhibition ([10]; at 0.5 µM): -12.6% (inactive) and 3.48% (inactive)
- inhibition ([10]; measured here: inhibition with BGB combination, at 0.05 µM): -7.99% and -7.52%
- inhibition ([10]; measured here: inhibition with cisplatin combination, at 0.05 µM): -19.6% and -12.5%
- inhibition ([11]; at 0.5 µM): -3.59% (inactive) and -17% (inactive)
- inhibition [11, 21]: -6.24% and -17.7%
- inhibition [11, 22]: 9.1% and -63%
- inhibition ([12]; at 0.5 µM): -1.2% (inactive) and -23.3% (inactive)
- inhibition ([12]; measured here: BGB combination, at 0.5 µM): 8.81% and -18.4%
- inhibition ([12]; measured here: BGB combination, at 5 µM): 4.8% and -29%
- inhibition ([12]; measured here: cisplatin combination, at 0.5 µM): -6.71% and -45.8%
- inhibition ([12]; measured here: cisplatin combination, at 5 µM): 5.49% and -36%
- inhibition ([13]; BGB combination, concentration series, at 5 µM): -16.8% and -15.8%
- inhibition ([13]; at 0.5 µM): -10.2% (inactive) and 1.59% (inactive)
- inhibition ([13]; cisplatin combination, concentration series, at 5 µM): 4.16% and 10.4%
- inhibition [14]: 6.25% (inactive) and 7.18% (inactive)
- inhibition ([14]; measured here: combo with BGB IC20): 34.9% and 5.65%
- inhibition ([14]; measured here: combo with cisplatin IC20): -9.35% and -4.75%
- inhibition ([15]; at 0.5 µM): 8.52% (inactive) and -29.3% (inactive)
- inhibition ([15]; cisplatin combination, at 0.5 µM): -11.9% and -14.8%
- inhibition ([15]; cisplatin combination, at 5 µM): -3.68% and -10.8%
- inhibition ([15]; measured here: BGB IC40 combination 0.05 uM, at 0.05 µM): 45.4% and 1.15%
- inhibition ([15]; single agent, at 5 µM): -12.8% and -18.7%
- inhibition ([16]; at 0.5 µM): 0.33% (inactive) and -16.2% (inactive)
- inhibition ([16]; cisplatin combo, at 5 µM): 3.43% and -89.1%
- inhibition ([16]; measured here: BGB IC40 combination, at 0.05 µM): 3.48% and 8.53%
- inhibition [16, 21]: -3.27% and -9.97%
- inhibition ([16]; single agent, at 5 µM): -16.9% and 37.5%
- inhibition ([17]; at 0.5 µM): -5.94% (inactive) and 9.73% (inactive)
- inhibition [17, 19]: -31% and 11.5%
- inhibition [17, 20]: 6.57% and 6.77%
- inhibition ([17]; single agent, at 0.05 µM): -14.4% and -21.2%
- inhibition ([17]; single agent, at 5 µM): -30.6% and 1.59%
- log fold change Tl+ flux (F380Y): 0.0173 (inactive)
- log fold change Tl+ flux (F380Y/beta1): -0.0111 (inactive)

SMILES: O=C(NCCN1CCOCC1)c1ccc(Cl)cc1
- z-score [2]: 0.645 (inactive) and 0.32 (inactive)
- log fold change Tl+ flux (F380Y): -0.0393 (inactive)
- log fold change Tl+ flux (F380Y/beta1): -0.0206 (inactive)

SMILES: O=C(O)CCNC(=O)c1ccc(N=Nc2ccc(O)c(C(=O)O)c2)cc1
- remaining NAD [1]: 10 nM (inactive)
- z-score [2]: 1.23 (inactive)
- log fold change Tl+ flux (F380Y): -0.00418 (inactive)
- log fold change Tl+ flux (F380Y/beta1): -0.0255 (inactive)
